Assay outcomes: PubChem BioAssay, Center for Chemical Genomics, University of Michigan
Dicer inh – inhibitors of human Dicer processing of pre-microRNA; Q9UPY3; cat-ELCCA pre-miR-21 Dicer processing, chemiluminescence; stronger effect = higher value; z-score at 25 µM; hit rate 6% among 47,000; AID 1347074; in the data active = z-score above about 3, passing the limit was not always enough;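 note: plate controls were vehicle for no effect and no enzyme for full effect; higher signal means more uncleaved substrate so more Dicer inhibition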
* marks the source's active call; other numbers are inactive results. This is one part of a sample in which hits are shown more often than they occur.

SMILES	Dicer inh
CCSCCOC(=O)C1=C(C)NC2=C(C(=O)CC(c3ccc(OC)cc3)C2)C1c1ccc(F)cc1 (stereo unspecified)	1.7
CS(=O)(=NS(=O)(=O)c1cc(Cl)ccc1Cl)c1ccc(Cl)cc1 (stereo unspecified)	4.06*
COC(=O)C1=C(C)N=C2SCCC(=O)N2C1c1ccc(C(C)(C)C)cc1 (stereo unspecified)	0.32
N#CC(C(=O)c1ccccc1Cl)=C1SCCCS1	-0.64
Fc1ccc(Oc2ccnc3cc(Cl)ccc23)cc1	-0.22
CN(C)c1ccc(/C=C/c2nc3n(n2)C=COc2ccccc2-3)cc1	6.06*
COc1cccc(NC(=O)c2cc(C)n(Cc3cccs3)c2C)c1	-0.64
COc1nc2c(c(-c3ccc(Cl)cc3Cl)c1C#N)CCc1ccccc1-2	3.13*
Nc1nc2nc(-c3ccc(OCc4ccccc4)cc3)cc(C(F)(F)F)n2n1	0.12
COc1ccc(C2=Nc3ccccc3SC(c3cccc(O)c3)C2)c(O)c1 (stereo unspecified)	-0.77
CCCOc1ccc(C(Nc2ccccn2)c2ccc3cccnc3c2O)cc1 (stereo unspecified)	2.62
O=C(NNC(=O)Nc1ccc(OC(F)(F)F)cc1)Nc1ccc(OC(F)(F)F)cc1	0.17
Clc1ccccc1CSC1=NCCCN1C1CCCCC1	0.5
CC(C)(C)c1ccc(NC(=O)Nc2nnc(C3CC3)s2)cc1	0.08
C/C(=N\OC(=O)c1ccc(C(F)(F)F)cc1)c1ccn(S(=O)(=O)c2ccccc2)c1	-0.23
O=C(NC(=S)N1CCc2ccccc21)c1cncc(C#Cc2ccccc2)c1	3.76*
CNC(C)CN1c2ccccc2Sc2ccccc21 (stereo unspecified)	2.56
Cc1ccc(S(C)(=O)=NC(=O)c2ccc(C(C)(C)C)cc2)cc1 (stereo unspecified)	-0.75
CC(C)(O)C#Cc1ccc(/C=N/Nc2ncc(Cl)cc2C(F)(F)F)cc1	1.78
Cc1cc(NC(=O)c2c(O)c3cccc4c3n(c2=O)CCC4)n(-c2ccccc2)n1	0.26
CSc1ccc(-c2c(-c3cccs3)cc(-c3ccc(Cl)cc3)n2C)cc1	0.36
CCOC(=O)C(NC(=O)c1ccccc1)(OCC)C(F)(F)F (stereo unspecified)	2.54
CC1=C(C(=O)OCc2ccccc2)C(c2ccc3ccccc3c2)N(C)C(=O)N1C (stereo unspecified)	-0.4
Oc1ccccc1/C=N/Nc1cccc(C(F)(F)F)c1	1.69
Cc1[nH]c2ccccc2c1C1(O)C(=O)N(Cc2ccc3c(c2)OCO3)c2ccccc21 (stereo unspecified)	3.86*
SMILES	Dicer inh
COc1cccc(Oc2c(C(F)(F)F)oc3cc(OC(=O)N4CCOCC4)ccc3c2=O)c1	1.29
CCOC(=O)C(C(=O)OCC)c1c([N+](=O)[O-])c(=O)n(C)c2ccccc12	-1.63
COc1ccc(-c2noc(-c3ccc(OC)c(OC)c3)n2)cc1OC	-0.23
COc1ccc2c(c1)CCCN2Cc1c[nH]c2ccccc12	-1.88
Cc1ccc(N=Cc2c(C)[nH]n(-c3ccc(C)cc3)c2=O)cc1	3.97*
COc1ccc(NC(=S)NC(C)(C)C)c([N+](=O)[O-])c1	-0.47
NC(=O)Cn1c(SC2CCCCC2)nc2ccccc21	1.74
COC(=O)c1scc(S(=O)(=O)Cc2cccs2)c1N/N=C(\C#N)S(=O)(=O)c1ccc(Cl)cc1	5.62*
CC1=C(C(=O)OC(C)C)C(c2sccc2C)n2c(nc3ccccc32)N1 (stereo unspecified)	3.52*
CC1(C)CC(=O)C2=C(C1)Nc1ccccc1NC2c1ccc2c(c1)OCO2 (stereo unspecified)	-0.62
COc1ccc(CNCc2ccc(Br)cc2)c(OC)c1	0.88
NC(=O)CSc1nc2ccccc2n1CCO	12.1
O=C1CSC(c2ccc3c(c2)OCO3)N1 (stereo unspecified)	-0.56
CC1(C)NC(=O)N(CC(O)CN(c2ccccc2)S(=O)(=O)c2ccccc2)C1=O (stereo unspecified)	2.22
COc1ccc2c(c1)[C@@H]1C=CC[C@@H]1[C@H](c1ccc(C(=O)O)cc1)N2	4.16*
Cc1nn(C(=O)c2ccc(C(F)(F)F)cc2)c(C)c1Oc1ccc(Cl)cc1	-0.37
O=C(NCc1cccs1)C1CC(c2c(F)cccc2Cl)=NO1 (stereo unspecified)	-2.17
S=c1scc(-c2ccc(Cl)c(Cl)c2)n1Nc1ccccc1	-0.84
CN1CCN(CCCN2C(=O)CSC2c2ccccc2)CC1 (stereo unspecified)	0.68
C=CCOc1ccc(/C(O)=C2/C(=O)C(=O)N(CCOC)C23C(=O)N(CC)c2ccccc23)cc1 (stereo unspecified)	-0.44
OC1(c2ccc(Cl)cc2)CCN(Cc2cn[nH]c2-c2ccc(F)cc2)CC1	-0.13
Cn1c(=O)c2c(c3ccccc31)OC(=O)CC2c1ccc(Cl)cc1 (stereo unspecified)	1.11
CCSc1cc(C(F)(F)F)nc2c(Br)c(C(C)(C)C)nn12	-0.84
Cc1cc2n(n1)C(c1cccc(O)c1)Nc1c(C)cccc1-2 (stereo unspecified)	4.32*
Cc1ccc(O)c(C2Nc3c(C)cccc3-c3cc(C)nn32)c1 (stereo unspecified)	5.72*
SMILES	Dicer inh
CCCOC(=O)C1=C(C)NC2=C(C(=O)CC(c3cccs3)C2)C1c1ccc(F)cc1 (stereo unspecified)	2.8
CCCc1[nH]nc2c1C(c1ccc(OCC)cc1)C(C#N)=C(N)O2 (stereo unspecified)	-5.36
O=C(Cc1ccc(Cl)cc1)c1ccc(O)cc1O	4.06*
CCc1ccc(S(=O)(=O)N2CCN(Cc3ccc4c(c3)OCO4)CC2)cc1	-3.52
O=C(CSc1cc(-c2ccccc2)nc2ncnn12)c1ccc(Br)cc1	-0.04
CC(C)c1ccc(Cc2cn3cc(-c4ccccc4)nc3s2)cc1	0.2
Cc1ccc(OCC(=O)O)c([N+](=O)[O-])n1	-0.59
C=CCOc1ccc(/C(O)=C2/C(=O)C(=O)N(CCCOC)C23C(=O)N(C)c2ccccc23)cc1C (stereo unspecified)	2.69
C/C(=N/OC(=O)Nc1ccccc1C)c1ccc2c(c1)CCO2	1.98
Cc1c(S(=O)(=O)NC2CCCCNC2=O)sc2ccc(Cl)cc12 (stereo unspecified)	1.27
Cc1cc(C)c(Nc2n[nH]c(=S)s2)c(C)c1	-0.74
COc1cc(C(=O)NC(=S)Nc2ccc(C)c(F)c2)cc(OC)c1OC	0.51
Cn1c(Sc2cnc(=S)[nH]c2-c2ccc(Cl)cc2)nnc1C(F)(F)F	-3.47
CC(C)(C)c1ccc2c(c1)CN(Cc1ccccc1)CO2	2.6
CC(C)NC(=O)CSc1nnc(-c2ccc(C(C)(C)C)cc2)n1-c1ccc2c(c1)OCO2	0.03
CCCCSc1nnc2c(n1)OC(C)=Nc1ccccc1-2	3.24*
CN(C)/C=N/c1ncccc1OCc1ccc(Cl)c(Cl)c1	-0.64
O=C(CSc1ccccn1)N1CCN(S(=O)(=O)c2ccccc2)C1	3.38*
COc1ccccc1NC(=S)N/N=C/c1ccco1	1.44
